Source: PubChem BioAssay (NCI)
This is part of a sample that, as a whole, favours compounds with a hit. Of some 79,000 tested, about 15% had one in any assay. The source made the active and inactive calls. Rule as the data show it: active = growth inhibition above about 70%; inactive = the rest.

Legend:
[1] = NCI Yeast Anticancer Drug Screen. Data for the rad52 strain (AID 147);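 also: 0% = growth of vehicle-treated control cultures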; details: S. cerevisiae rad52 mutant growth inhibition, active compounds read high
In short: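 Compounds are applied to a genetically defined yeast strain lacking normal DNA damage repair, and inhibition of growth is expressed relative to cultures given vehicle only.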

[2] = NCI Yeast Anticancer Drug Screen. Data for the wt1 strain (AID 149);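 also: 0% = growth of vehicle-treated wt1 cultures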; details: S. cerevisiae wt1 strain (SPY 50644) growth inhibition, active compounds read high
In short: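 wt1 strain grown with compound or vehicle; inhibition taken from the growth difference.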

[3] = NCI Yeast Anticancer Drug Screen. Data for the rad50EPP+ strain (AID 151);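 also: 0% = growth of vehicle-treated control cultures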; details: S. cerevisiae rad50 mutant strain, active compounds read high
In short: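 Compounds were applied to the rad50EPP+ yeast strain, which bears a defined DNA repair alteration, and growth inhibition was determined relative to vehicle-treated cultures.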

[4] = NCI Yeast Anticancer Drug Screen. Data for the mgt1 strain (AID 153); details: S. cerevisiae mgt1 mutant growth inhibition, active compounds read high
In short: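 Strain: mgt1 yeast, one of a set carrying defined DNA damage repair or cell cycle control alterations. Compound-treated growth compared with vehicle.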

[5] = NCI Yeast Anticancer Drug Screen. Data for the rad50 strain (AID 155);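 also: 0% = growth of vehicle-only cultures of the same strain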; details: S. cerevisiae rad50 strain growth inhibition, active compounds read high
In short: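 DNA repair mutant yeast, compound exposure, growth read-out; inhibition is taken relative to vehicle.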

[6] = NCI Yeast Anticancer Drug Screen. Data for the mec2-1 strain (AID 157); details: S. cerevisiae mec2-1 strain, active compounds read high
In short: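 Strain: mec2-1 (DNA repair/cell cycle alteration). Compound exposure, then growth measured; inhibition expressed relative to vehicle.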

[7] = NCI Yeast Anticancer Drug Screen. Data for the rad14 strain (AID 159);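 also: 0% = growth of vehicle-treated control cultures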; details: S. cerevisiae rad14 strain growth inhibition, active compounds read high
In short: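 DNA repair-defective yeast, compound-exposed; % growth inhibition derived by comparison with vehicle-treated controls.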

[8] = NCI Yeast Anticancer Drug Screen. Data for the sgs1 mgt1 strain (AID 161);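 also: 0% = growth of cultures given vehicle only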; details: S. cerevisiae sgs1 mgt1 strain, active compounds read high
In short: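 Read-out: growth inhibition vs vehicle controls. Cells: mutant yeast strain deficient in DNA damage repair.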

[9] = NCI Yeast Anticancer Drug Screen. Data for the CLN2oe strain (AID 163);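 also: 0% = growth of vehicle-only control cultures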; details: S. cerevisiae CLN2oe strain, active compounds read high
In short: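 Growth of a genetically modified yeast strain is measured after compound exposure and compared with cultures given vehicle alone.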

[10] = NCI Yeast Anticancer Drug Screen. Data for the cln2 rad14 strain (AID 165);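 also: 0% = growth equal to vehicle treated cultures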; details: S. cerevisiae cln2 rad14 strain, active compounds read high
In short: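 Compounds are applied to the cln2 rad14 yeast strain, and growth is then compared with that of vehicle-treated cultures to give inhibition.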

[11] = NCI Yeast Anticancer Drug Screen. Data for the bub3 strain (AID 167); details: S. cerevisiae bub3 mutant strain, active compounds read high
In short: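 In this screen, a yeast mutant lacking normal mitotic checkpoint function is challenged with compound. Relative growth versus vehicle gives the inhibition value.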

[12] = NCI Yeast Anticancer Drug Screen. Data for the wt2 strain (AID 169);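 also: 0% = growth of vehicle-treated yeast cultures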; details: S. cerevisiae wt2 strain growth inhibition, active compounds read high
In short: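 This strain belongs to a panel of yeast strains with defined genetic alterations in DNA damage repair or cell cycle control. Compounds are applied, and growth inhibition is measured against vehicle-treated cultures.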

[13] = NCI Yeast Anticancer Drug Screen. Data for the mlh1 strain (AID 171);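 also: 0% = growth of vehicle-treated control cultures of the same strain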; details: S. cerevisiae mlh1 strain growth inhibition, active compounds read high
In short: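 Growth of the mutant yeast strain after compound exposure, expressed as inhibition relative to vehicle-only controls.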

[14] = NCI Yeast Anticancer Drug Screen. Data for the sgs1 strain (AID 173);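 also: 0% = growth of vehicle-only control cultures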; details: S. cerevisiae sgs1 mutant, active compounds read high
In short: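 Growth of a yeast strain bearing a defined genetic alteration is measured after compound treatment. Inhibition is expressed relative to vehicle-only controls.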

[15] = NCI Yeast Anticancer Drug Screen. Data for the mlh1 rad18 strain (AID 175); details: S. cerevisiae mlh1 rad18 strain growth inhibition, active compounds read high
In short: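 Read-out is yeast growth inhibition, calculated against vehicle-only controls. The compound was applied to a strain engineered with DNA damage repair alterations.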

[16] = NCI Yeast Anticancer Drug Screen. Data for the rad18 strain (AID 177); details: S. cerevisiae rad18 mutant growth inhibition, active compounds read high
In short: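 Growth of the mutant yeast strain after compound exposure, normalised to vehicle-only cultures.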

[17] = at 5.0 µM (retest, dose inferred, filed as 0.5)
[18] = at 50.0 µM (retest, dose inferred, filed as 5.0)

Measured: growth inhibition

O=C1C=C(c2ccccc2)OC1(c1ccccc1)N1CCOCC1 (stereo unspecified)
active: [1]; at 100.0 µM 98% | [2]; at 100.0 µM 98% | [4]; at 100.0 µM 98% | [5]; at 100.0 µM 98% | [6]; at 100.0 µM 98% | [7]; at 100.0 µM 98% | [8]; [18] 90% | [9]; at 100.0 µM 97% | [11]; at 100.0 µM 98% | [12]; at 100.0 µM 98% | [13]; at 100.0 µM 98% | [14]; at 33.0 µM 76% | [14]; at 100.0 µM 98% | [15]; [18] 75% | [16]; at 100.0 µM 98%
inactive: [1]; at 1.2 µM -1% | [1]; at 3.7 µM -1% | [1]; at 11.0 µM 3% | [1]; at 33.0 µM 16% | [2]; at 1.2 µM -1% | [2]; at 3.7 µM 2% | [2]; at 11.0 µM -4% | [2]; at 33.0 µM -7% | [3]; at 1.2 µM 3% | [3]; at 3.7 µM 7% | [3]; at 11.0 µM 7% | [3]; at 33.0 µM 10% | [3]; at 100.0 µM 17% | [4]; at 1.2 µM -5% | [4]; at 3.7 µM -6% | [4]; at 11.0 µM -4% | [4]; at 33.0 µM 59% | [5]; at 1.2 µM 1% | [5]; at 3.7 µM 4% | [5]; [17] -20% | [5]; at 11.0 µM 1% | [5]; at 33.0 µM 19% | [5]; [18] 69% | [5]; at 50.0 µM -0.2% | [6]; at 1.2 µM -1% | [6]; at 3.7 µM 4% | [6]; [17] -12% | [6]; at 11.0 µM 3% | [6]; at 33.0 µM 8% | [6]; [18] 0% | [6]; at 50.0 µM -5.95% | [7]; at 1.2 µM -2% | [7]; at 3.7 µM -1% | [7]; at 11.0 µM -1% | [7]; at 33.0 µM 9% | [8]; [17] -2% | [8]; at 50.0 µM 55.7% | [9]; at 1.2 µM 1% | [9]; at 3.7 µM -4% | [9]; at 11.0 µM 6% | [9]; at 33.0 µM 0% | [10]; [17] 2% | [10]; [18] 14% | [10]; at 50.0 µM 19.9% | [11]; at 1.2 µM 0% | [11]; at 3.7 µM -1% | [11]; [17] -1% | [11]; at 11.0 µM 4% | [11]; at 33.0 µM 14% | [11]; [18] 44% | [11]; at 50.0 µM -27.7% | [12]; at 1.2 µM 0% | [12]; at 3.7 µM -1% | [12]; at 11.0 µM -3% | [12]; at 33.0 µM 52% | [13]; at 1.2 µM 3% | [13]; at 3.7 µM 1% | [13]; at 11.0 µM -7% | [13]; at 33.0 µM 55% | [14]; at 1.2 µM 0% | [14]; at 3.7 µM 0% | [14]; at 11.0 µM 4% | [15]; [17] -17% | [15]; at 50.0 µM -1.85% | [16]; at 1.2 µM 1% | [16]; at 3.7 µM -4% | [16]; at 11.0 µM -2% | [16]; at 33.0 µM 7%

CC(C)/C(Cl)=N\OC(=O)Nc1ccc(F)cc1F
active: [1]; at 100.0 µM 75% | [3]; at 100.0 µM 85% | [4]; at 100.0 µM 96% | [5]; [18] 78% | [5]; at 100.0 µM 80% | [6]; [18] 83% | [6]; at 50.0 µM 72.4% | [6]; at 100.0 µM 95% | [8]; at 50.0 µM 70.8% | [11]; at 11.0 µM 70% | [11]; at 33.0 µM 90% | [11]; [18] 97% | [11]; at 50.0 µM 82.1% | [11]; at 100.0 µM 98% | [14]; at 100.0 µM 83% | [16]; at 100.0 µM 79%
inactive: [1]; at 1.2 µM 1% | [1]; at 3.7 µM 7% | [1]; at 11.0 µM 15% | [1]; at 33.0 µM 28% | [2]; at 1.2 µM 2% | [2]; at 3.7 µM 1% | [2]; at 11.0 µM -2% | [2]; at 33.0 µM -1% | [2]; at 100.0 µM 6% | [3]; at 1.2 µM 7% | [3]; at 3.7 µM 13% | [3]; at 11.0 µM 25% | [3]; at 33.0 µM 54% | [4]; at 1.2 µM 3% | [4]; at 3.7 µM 1% | [4]; at 11.0 µM 4% | [4]; at 33.0 µM 13% | [5]; at 1.2 µM 2% | [5]; at 3.7 µM 8% | [5]; [17] 2% | [5]; at 11.0 µM 15% | [5]; at 33.0 µM 32% | [5]; at 50.0 µM 6.55% | [6]; at 1.2 µM 5% | [6]; at 3.7 µM 9% | [6]; [17] 4% | [6]; at 11.0 µM 13% | [6]; at 33.0 µM 28% | [7]; at 1.2 µM 0% | [7]; at 3.7 µM 3% | [7]; at 11.0 µM 9% | [7]; at 33.0 µM 17% | [7]; at 100.0 µM 37% | [8]; [17] -12% | [8]; [18] 69% | [9]; at 1.2 µM 7% | [9]; at 3.7 µM 11% | [9]; at 11.0 µM 12% | [9]; at 33.0 µM 12% | [9]; at 100.0 µM 24% | [10]; [17] -1% | [10]; [18] 38% | [10]; at 50.0 µM 44.8% | [11]; at 1.2 µM 23% | [11]; at 3.7 µM 38% | [11]; [17] 27% | [12]; at 1.2 µM 0% | [12]; at 3.7 µM 0% | [12]; at 11.0 µM 2% | [12]; at 33.0 µM 12% | [12]; at 100.0 µM 63% | [13]; at 1.2 µM 0% | [13]; at 3.7 µM 6% | [13]; at 11.0 µM 9% | [13]; at 33.0 µM 16% | [13]; at 100.0 µM 53% | [14]; at 1.2 µM -1% | [14]; at 3.7 µM 0% | [14]; at 11.0 µM 4% | [14]; at 33.0 µM 27% | [15]; [17] -29% | [15]; [18] 69% | [15]; at 50.0 µM 58% | [16]; at 1.2 µM -3% | [16]; at 3.7 µM -1% | [16]; at 11.0 µM 4% | [16]; at 33.0 µM 17%

CN1CCN(C(=O)/C=C/C(=O)c2ccccc2)CC1
active: [1]; at 100.0 µM 86% | [2]; at 100.0 µM 87% | [4]; at 33.0 µM 79% | [4]; at 100.0 µM 95% | [5]; at 50.0 µM 93.3% | [5]; at 100.0 µM 90%
inactive: [1]; at 1.2 µM 4% | [1]; at 3.7 µM 11% | [1]; at 11.0 µM 24% | [1]; at 33.0 µM 63% | [2]; at 1.2 µM 4% | [2]; at 3.7 µM 12% | [2]; at 11.0 µM 24% | [2]; at 33.0 µM 47% | [3]; at 1.2 µM 4% | [3]; at 3.7 µM 13% | [3]; at 11.0 µM 31% | [3]; at 33.0 µM 50% | [3]; at 100.0 µM 66% | [4]; at 1.2 µM 2% | [4]; at 3.7 µM 10% | [4]; at 11.0 µM 34% | [5]; at 1.2 µM -3% | [5]; at 3.7 µM -8% | [5]; [17] 9% | [5]; at 11.0 µM 23% | [5]; at 33.0 µM 69% | [5]; [18] -3% | [6]; at 1.2 µM 2% | [6]; at 3.7 µM 12%
